Laboratory results: PubChem BioAssay (NCI)
This is part of a sample that, as a whole, favours compounds with a hit. Of some 79,000 tested, about 15% had one in any assay. Unmarked numbers belong to inactive results. The source made the active and inactive calls. Cut-off read from the data, not from the text of the source: active = growth inhibition above about 70%; inactive = the rest.

Key:
[1] = NCI Yeast Anticancer Drug Screen. Data for the wt1 strain (AID 149);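 note: 0% = growth of vehicle-treated wt1 cultures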; settings: S. cerevisiae wt1 strain (SPY 50644) growth inhibition, stronger effect = higher value
How it was run: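 Vehicle-normalised growth inhibition; strain wt1; compound exposure.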

[2] = NCI Yeast Anticancer Drug Screen. Data for the rad50EPP+ strain (AID 151);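 note: 0% = growth of vehicle-treated control cultures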; settings: S. cerevisiae rad50 mutant strain, stronger effect = higher value
How it was run: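 One strain with a rad50 alteration (rad50EPP+) was compound-treated, its growth then compared to that of vehicle controls.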

[3] = NCI Yeast Anticancer Drug Screen. Data for the mgt1 strain (AID 153); settings: S. cerevisiae mgt1 mutant growth inhibition, stronger effect = higher value
How it was run: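 After exposure of the mgt1 yeast mutant to compound, growth was measured and reported as inhibition compared with vehicle controls.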

[4] = NCI Yeast Anticancer Drug Screen. Data for the rad50 strain (AID 155);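 note: 0% = growth of vehicle-only cultures of the same strain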; settings: S. cerevisiae rad50 strain growth inhibition, stronger effect = higher value
How it was run: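 A DNA repair-deficient yeast mutant serves as the test organism; compound-induced growth inhibition is calculated against vehicle-treated cells.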

[5] = NCI Yeast Anticancer Drug Screen. Data for the mec2-1 strain (AID 157); settings: S. cerevisiae mec2-1 strain, stronger effect = higher value
How it was run: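 Test agents were screened against the mec2-1 yeast strain, with defined DNA repair or cell cycle alteration. Growth was scored as inhibition against vehicle-only controls.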

[6] = NCI Yeast Anticancer Drug Screen. Data for the rad14 strain (AID 159);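 note: 0% = growth of vehicle-treated control cultures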; settings: S. cerevisiae rad14 strain growth inhibition, stronger effect = higher value
How it was run: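 Vehicle-treated cultures served as the baseline for growth inhibition of a DNA repair-mutant yeast strain exposed to each compound.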

[7] = NCI Yeast Anticancer Drug Screen. Data for the sgs1 mgt1 strain (AID 161);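 note: 0% = growth of cultures given vehicle only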; settings: S. cerevisiae sgs1 mgt1 strain, stronger effect = higher value
How it was run: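 Mutant yeast exposed to compound; growth scored against vehicle-only wells.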

[8] = NCI Yeast Anticancer Drug Screen. Data for the CLN2oe strain (AID 163);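 note: 0% = growth of vehicle-only control cultures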; settings: S. cerevisiae CLN2oe strain, stronger effect = higher value
How it was run: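 Here, growth inhibition in a cell-cycle-altered yeast strain after compound exposure was quantified against vehicle control growth.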

[9] = NCI Yeast Anticancer Drug Screen. Data for the cln2 rad14 strain (AID 165);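 note: 0% = growth equal to vehicle treated cultures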; settings: S. cerevisiae cln2 rad14 strain, stronger effect = higher value
How it was run: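 Growth of compound-exposed yeast (cln2 rad14 genotype) measured and expressed as inhibition relative to vehicle.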

[10] = NCI Yeast Anticancer Drug Screen. Data for the bub3 strain (AID 167); settings: S. cerevisiae bub3 mutant strain, stronger effect = higher value
How it was run: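 Inhibition values come from growth of compound-treated mutant yeast normalised to vehicle-treated controls.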

[11] = NCI Yeast Anticancer Drug Screen. Data for the wt2 strain (AID 169);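 note: 0% = growth of vehicle-treated yeast cultures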; settings: S. cerevisiae wt2 strain growth inhibition, stronger effect = higher value
How it was run: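 Genetically defined yeast strains from a DNA-repair/cell-cycle panel were used. Compound-exposed yeast growth was measured, and the inhibition was calculated relative to vehicle treatment.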

[12] = NCI Yeast Anticancer Drug Screen. Data for the mlh1 strain (AID 171);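 note: 0% = growth of vehicle-treated control cultures of the same strain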; settings: S. cerevisiae mlh1 strain growth inhibition, stronger effect = higher value
How it was run: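 Here the genetically defined yeast mutant is grown with each compound, and the extent to which its growth falls below that of vehicle-exposed cells is reported.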

[13] = NCI Yeast Anticancer Drug Screen. Data for the sgs1 strain (AID 173);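 note: 0% = growth of vehicle-only control cultures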; settings: S. cerevisiae sgs1 mutant, stronger effect = higher value
How it was run: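 Relative growth inhibition, referenced to vehicle, was determined in a yeast strain with a defined alteration affecting DNA damage repair or cell cycle control after compound exposure.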

[14] = NCI Yeast Anticancer Drug Screen. Data for the mlh1 rad18 strain (AID 175); settings: S. cerevisiae mlh1 rad18 strain growth inhibition, stronger effect = higher value
How it was run: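 In this whole-cell yeast screen, a strain with altered DNA damage repair is challenged with compound, and its growth is measured against matched vehicle-treated controls.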

[15] = NCI Yeast Anticancer Drug Screen. Data for the rad18 strain (AID 177); settings: S. cerevisiae rad18 mutant growth inhibition, stronger effect = higher value
How it was run: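 Screen uses a yeast strain with a defined lesion in DNA damage repair; compound effect is read as loss of growth compared to untreated vehicle cultures.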

[16] = at 5.0 µM (retest, dose inferred, filed as 0.5)
[17] = at 50.0 µM (retest, dose inferred, filed as 5.0)

SMILES: Cc1ccccc1NC(=O)c1c(C)oc2c1C(=O)c1ccccc1C2=O
- growth inhibition ([1]; at 1.2 µM): -28%
- growth inhibition ([1]; at 3.7 µM): -23%
- growth inhibition ([1]; at 11.0 µM): -23%
- growth inhibition ([1]; at 33.0 µM): -5%
- growth inhibition ([1]; at 100.0 µM): 60%
- growth inhibition ([2]; at 1.2 µM): -8%
- growth inhibition ([2]; at 3.7 µM): -17%
- growth inhibition ([2]; at 11.0 µM): 7%
- growth inhibition ([2]; at 33.0 µM): 42%
- growth inhibition ([2]; at 100.0 µM): 82% (active)
- growth inhibition ([3]; at 1.2 µM): -40%
- growth inhibition ([3]; at 3.7 µM): -35%
- growth inhibition ([3]; at 11.0 µM): -21%
- growth inhibition ([3]; at 33.0 µM): 57%
- growth inhibition ([3]; at 100.0 µM): 93% (active)
- growth inhibition ([4]; at 1.2 µM): -13%
- growth inhibition ([4]; at 3.7 µM): -12%
- growth inhibition [4, 16]: 6%
- growth inhibition ([4]; at 11.0 µM): -1%
- growth inhibition ([4]; at 33.0 µM): 7%
- growth inhibition [4, 17]: 33%
- growth inhibition ([4]; at 50.0 µM): 82.2% (active)
- growth inhibition ([4]; at 100.0 µM): 86% (active)
- growth inhibition ([5]; at 1.2 µM): -28%
- growth inhibition ([5]; at 3.7 µM): -31%
- growth inhibition [5, 16]: -10%
- growth inhibition ([5]; at 11.0 µM): -24%
- growth inhibition ([5]; at 33.0 µM): 19%
- growth inhibition [5, 17]: 71% (active)
- growth inhibition ([5]; at 50.0 µM): 50.5%
- growth inhibition ([5]; at 100.0 µM): 92% (active)
- growth inhibition ([6]; at 1.2 µM): -45%
- growth inhibition ([6]; at 3.7 µM): -28%
- growth inhibition ([6]; at 11.0 µM): -26%
- growth inhibition ([6]; at 33.0 µM): 12%
- growth inhibition ([6]; at 100.0 µM): 93% (active)
- growth inhibition [7, 16]: -10%
- growth inhibition [7, 17]: 3%
- growth inhibition ([7]; at 50.0 µM): 71% (active)
- growth inhibition ([8]; at 1.2 µM): -13%
- growth inhibition ([8]; at 3.7 µM): 19%
- growth inhibition ([8]; at 11.0 µM): 9%
- growth inhibition ([8]; at 33.0 µM): 39%
- growth inhibition ([8]; at 100.0 µM): 87% (active)
- growth inhibition [9, 16]: 1%
- growth inhibition [9, 17]: 51%
- growth inhibition ([9]; at 50.0 µM): 53.1%
- growth inhibition ([10]; at 1.2 µM): -57%
- growth inhibition ([10]; at 3.7 µM): -36%
- growth inhibition [10, 16]: 17%
- growth inhibition ([10]; at 11.0 µM): -23%
- growth inhibition ([10]; at 33.0 µM): 25%
- growth inhibition [10, 17]: 94% (active)
- growth inhibition ([10]; at 50.0 µM): 69.2%
- growth inhibition ([10]; at 100.0 µM): 85% (active)
- growth inhibition ([11]; at 1.2 µM): -6%
- growth inhibition ([11]; at 3.7 µM): -7%
- growth inhibition ([11]; at 11.0 µM): 14%
- growth inhibition ([11]; at 33.0 µM): 30%
- growth inhibition ([11]; at 100.0 µM): 87% (active)
- growth inhibition ([12]; at 1.2 µM): -2%
- growth inhibition ([12]; at 3.7 µM): -8%
- growth inhibition ([12]; at 11.0 µM): -12%
- growth inhibition ([12]; at 33.0 µM): -5%
- growth inhibition ([12]; at 100.0 µM): 85% (active)
- growth inhibition ([13]; at 1.2 µM): -15%
- growth inhibition ([13]; at 3.7 µM): -15%
- growth inhibition ([13]; at 11.0 µM): -2%
- growth inhibition ([13]; at 33.0 µM): 24%
- growth inhibition ([13]; at 100.0 µM): 83% (active)
- growth inhibition [14, 16]: -2%
- growth inhibition [14, 17]: 76% (active)
- growth inhibition ([14]; at 50.0 µM): 77% (active)
- growth inhibition ([15]; at 1.2 µM): -23%
- growth inhibition ([15]; at 3.7 µM): -24%
- growth inhibition ([15]; at 11.0 µM): -17%
- growth inhibition ([15]; at 33.0 µM): -8%
- growth inhibition ([15]; at 100.0 µM): 55%
